Columns and labels:
[1] = target: Protein kinase C gamma type (Homo sapiens) (UniProt P05129); conditions: at 1 µM;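 note: each value is an averaged percent inhibition of the enzyme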
[2] = target: T1, Protein kinase C iota type (Homo sapiens) (UniProt P41743); conditions: at 0.1 µM
T1 sequence (whole entry): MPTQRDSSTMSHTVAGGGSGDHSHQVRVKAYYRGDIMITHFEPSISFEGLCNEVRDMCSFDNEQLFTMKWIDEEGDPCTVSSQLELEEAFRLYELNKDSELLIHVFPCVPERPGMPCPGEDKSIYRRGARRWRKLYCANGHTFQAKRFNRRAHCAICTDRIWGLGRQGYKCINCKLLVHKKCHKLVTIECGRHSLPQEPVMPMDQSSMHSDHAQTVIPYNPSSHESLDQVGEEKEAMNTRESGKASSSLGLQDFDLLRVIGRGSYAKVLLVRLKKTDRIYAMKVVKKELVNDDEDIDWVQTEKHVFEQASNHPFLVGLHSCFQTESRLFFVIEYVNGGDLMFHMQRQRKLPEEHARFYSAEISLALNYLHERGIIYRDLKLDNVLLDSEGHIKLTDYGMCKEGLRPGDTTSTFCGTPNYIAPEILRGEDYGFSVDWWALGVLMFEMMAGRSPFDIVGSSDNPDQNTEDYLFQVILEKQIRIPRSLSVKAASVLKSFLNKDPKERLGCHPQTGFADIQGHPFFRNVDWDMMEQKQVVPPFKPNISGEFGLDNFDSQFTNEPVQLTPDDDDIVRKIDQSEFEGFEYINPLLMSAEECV

[3] = target: T1, Protein kinase C iota type (Homo sapiens); conditions: at 1 µM
[4] = target: Protein kinase C theta type (Homo sapiens) (UniProt Q04759); conditions: at 0.1 µM
[5] = target: Protein kinase C theta type (Homo sapiens) (UniProt Q04759); conditions: at 1 µM
[6] = target: Protein kinase C beta type (Homo sapiens) (UniProt P05771); conditions: at 0.1 µM
[7] = target: Protein kinase C beta type (Homo sapiens) (UniProt P05771); conditions: at 1 µM
[8] = target: T2, Serine/threonine-protein kinase D1 (Homo sapiens) (UniProt Q15139); conditions: at 0.1 µM
T2 sequence (whole entry): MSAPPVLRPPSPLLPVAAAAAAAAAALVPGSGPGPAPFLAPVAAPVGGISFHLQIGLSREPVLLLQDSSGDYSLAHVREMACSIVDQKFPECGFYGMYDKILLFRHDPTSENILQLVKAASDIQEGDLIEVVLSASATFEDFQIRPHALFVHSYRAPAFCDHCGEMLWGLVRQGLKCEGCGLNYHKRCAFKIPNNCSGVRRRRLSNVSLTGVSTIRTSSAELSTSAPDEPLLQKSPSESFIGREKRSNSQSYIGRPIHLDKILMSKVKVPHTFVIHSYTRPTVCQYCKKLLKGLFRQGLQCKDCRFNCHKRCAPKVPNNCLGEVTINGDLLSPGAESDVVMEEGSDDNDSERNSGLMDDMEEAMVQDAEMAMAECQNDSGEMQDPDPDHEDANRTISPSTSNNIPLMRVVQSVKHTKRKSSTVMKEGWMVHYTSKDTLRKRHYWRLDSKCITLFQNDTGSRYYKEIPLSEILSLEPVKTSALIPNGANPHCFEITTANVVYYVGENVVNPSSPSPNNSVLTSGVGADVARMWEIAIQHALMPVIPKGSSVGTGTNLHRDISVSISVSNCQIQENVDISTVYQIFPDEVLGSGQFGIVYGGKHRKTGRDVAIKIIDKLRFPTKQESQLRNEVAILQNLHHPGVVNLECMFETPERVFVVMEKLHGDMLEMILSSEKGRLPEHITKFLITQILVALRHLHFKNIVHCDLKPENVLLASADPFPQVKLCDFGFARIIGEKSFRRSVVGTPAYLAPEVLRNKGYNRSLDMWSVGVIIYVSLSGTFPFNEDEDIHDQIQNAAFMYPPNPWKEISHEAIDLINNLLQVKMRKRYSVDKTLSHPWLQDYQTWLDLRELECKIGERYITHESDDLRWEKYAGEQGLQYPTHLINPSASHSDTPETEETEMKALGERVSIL

[9] = target: T2, Serine/threonine-protein kinase D1 (Homo sapiens); conditions: at 1 µM
[10] = target: T3, Serine/threonine-protein kinase D2 (Homo sapiens) (UniProt Q9BZL6); conditions: at 0.1 µM
T3 sequence (whole entry): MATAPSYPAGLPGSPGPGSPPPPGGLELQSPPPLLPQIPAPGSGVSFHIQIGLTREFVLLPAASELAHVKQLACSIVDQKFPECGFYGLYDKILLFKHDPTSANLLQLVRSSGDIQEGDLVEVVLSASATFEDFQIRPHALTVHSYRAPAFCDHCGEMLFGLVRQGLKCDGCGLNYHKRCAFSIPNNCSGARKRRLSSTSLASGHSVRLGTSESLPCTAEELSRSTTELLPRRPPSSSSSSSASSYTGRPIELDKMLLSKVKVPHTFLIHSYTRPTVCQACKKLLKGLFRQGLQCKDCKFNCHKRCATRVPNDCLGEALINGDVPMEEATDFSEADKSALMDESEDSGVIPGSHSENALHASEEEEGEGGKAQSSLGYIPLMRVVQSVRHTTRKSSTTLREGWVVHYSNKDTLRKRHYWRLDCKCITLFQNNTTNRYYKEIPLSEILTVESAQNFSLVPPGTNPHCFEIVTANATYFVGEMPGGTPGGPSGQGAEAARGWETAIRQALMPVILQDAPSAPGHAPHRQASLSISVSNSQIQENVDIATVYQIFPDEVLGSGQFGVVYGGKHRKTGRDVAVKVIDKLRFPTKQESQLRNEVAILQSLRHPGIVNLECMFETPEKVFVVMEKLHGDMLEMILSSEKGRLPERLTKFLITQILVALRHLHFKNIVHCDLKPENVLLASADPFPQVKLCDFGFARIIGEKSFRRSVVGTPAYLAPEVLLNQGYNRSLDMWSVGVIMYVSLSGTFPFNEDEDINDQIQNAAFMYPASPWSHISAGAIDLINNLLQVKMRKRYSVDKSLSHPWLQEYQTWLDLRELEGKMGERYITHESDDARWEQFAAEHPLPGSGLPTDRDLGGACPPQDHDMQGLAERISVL

[11] = target: T3, Serine/threonine-protein kinase D2 (Homo sapiens); conditions: at 1 µM
[12] = target: T4, Serine/threonine-protein kinase D3 (Homo sapiens) (UniProt O94806); conditions: at 0.1 µM
T4 sequence (whole entry): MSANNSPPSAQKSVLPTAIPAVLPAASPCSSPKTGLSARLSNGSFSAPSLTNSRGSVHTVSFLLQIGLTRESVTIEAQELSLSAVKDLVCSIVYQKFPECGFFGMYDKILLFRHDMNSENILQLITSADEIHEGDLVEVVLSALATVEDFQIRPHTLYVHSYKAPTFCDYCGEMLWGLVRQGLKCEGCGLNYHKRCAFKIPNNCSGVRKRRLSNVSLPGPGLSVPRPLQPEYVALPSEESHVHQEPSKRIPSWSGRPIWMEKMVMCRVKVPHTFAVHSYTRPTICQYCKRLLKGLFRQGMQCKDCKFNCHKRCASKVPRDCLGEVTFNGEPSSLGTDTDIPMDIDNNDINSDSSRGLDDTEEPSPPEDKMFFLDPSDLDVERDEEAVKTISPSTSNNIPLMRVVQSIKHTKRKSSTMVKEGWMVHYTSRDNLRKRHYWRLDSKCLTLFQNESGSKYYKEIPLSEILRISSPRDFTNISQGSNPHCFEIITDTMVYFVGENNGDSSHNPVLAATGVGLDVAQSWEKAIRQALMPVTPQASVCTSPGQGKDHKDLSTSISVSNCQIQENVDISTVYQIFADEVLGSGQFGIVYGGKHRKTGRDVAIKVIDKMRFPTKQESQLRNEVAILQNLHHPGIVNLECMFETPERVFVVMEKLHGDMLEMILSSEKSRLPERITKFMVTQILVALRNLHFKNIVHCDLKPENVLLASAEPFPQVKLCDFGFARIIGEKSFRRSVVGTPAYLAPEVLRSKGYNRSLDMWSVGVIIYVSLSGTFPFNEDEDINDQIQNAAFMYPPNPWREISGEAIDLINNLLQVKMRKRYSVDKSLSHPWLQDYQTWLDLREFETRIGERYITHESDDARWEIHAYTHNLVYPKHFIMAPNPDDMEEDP

[13] = target: T4, Serine/threonine-protein kinase D3 (Homo sapiens); conditions: at 1 µM
[14] = target: T5, cGMP-dependent protein kinase 1 (Homo sapiens) (UniProt Q13976); conditions: at 0.1 µM
T5 sequence (whole entry): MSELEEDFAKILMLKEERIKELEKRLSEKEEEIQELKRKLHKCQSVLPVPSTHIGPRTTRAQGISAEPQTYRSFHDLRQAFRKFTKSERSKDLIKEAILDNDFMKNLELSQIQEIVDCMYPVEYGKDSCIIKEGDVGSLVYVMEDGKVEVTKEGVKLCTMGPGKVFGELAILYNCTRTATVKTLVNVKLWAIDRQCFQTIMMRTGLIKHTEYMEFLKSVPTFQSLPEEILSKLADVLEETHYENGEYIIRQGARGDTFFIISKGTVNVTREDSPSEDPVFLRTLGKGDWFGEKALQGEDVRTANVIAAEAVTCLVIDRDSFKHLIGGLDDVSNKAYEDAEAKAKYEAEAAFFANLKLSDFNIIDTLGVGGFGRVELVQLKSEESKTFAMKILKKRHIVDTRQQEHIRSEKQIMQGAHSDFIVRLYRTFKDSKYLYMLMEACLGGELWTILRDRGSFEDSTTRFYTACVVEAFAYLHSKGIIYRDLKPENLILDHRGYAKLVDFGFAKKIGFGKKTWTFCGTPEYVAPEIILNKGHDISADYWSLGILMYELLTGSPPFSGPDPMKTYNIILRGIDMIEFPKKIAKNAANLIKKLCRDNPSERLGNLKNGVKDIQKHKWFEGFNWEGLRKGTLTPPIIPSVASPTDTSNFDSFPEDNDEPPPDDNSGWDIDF

[15] = target: T5, cGMP-dependent protein kinase 1 (Homo sapiens); conditions: at 1 µM
[16] = target: T6, cGMP-dependent protein kinase 2 (Homo sapiens) (UniProt Q13237); conditions: at 0.1 µM
T6 sequence (whole entry): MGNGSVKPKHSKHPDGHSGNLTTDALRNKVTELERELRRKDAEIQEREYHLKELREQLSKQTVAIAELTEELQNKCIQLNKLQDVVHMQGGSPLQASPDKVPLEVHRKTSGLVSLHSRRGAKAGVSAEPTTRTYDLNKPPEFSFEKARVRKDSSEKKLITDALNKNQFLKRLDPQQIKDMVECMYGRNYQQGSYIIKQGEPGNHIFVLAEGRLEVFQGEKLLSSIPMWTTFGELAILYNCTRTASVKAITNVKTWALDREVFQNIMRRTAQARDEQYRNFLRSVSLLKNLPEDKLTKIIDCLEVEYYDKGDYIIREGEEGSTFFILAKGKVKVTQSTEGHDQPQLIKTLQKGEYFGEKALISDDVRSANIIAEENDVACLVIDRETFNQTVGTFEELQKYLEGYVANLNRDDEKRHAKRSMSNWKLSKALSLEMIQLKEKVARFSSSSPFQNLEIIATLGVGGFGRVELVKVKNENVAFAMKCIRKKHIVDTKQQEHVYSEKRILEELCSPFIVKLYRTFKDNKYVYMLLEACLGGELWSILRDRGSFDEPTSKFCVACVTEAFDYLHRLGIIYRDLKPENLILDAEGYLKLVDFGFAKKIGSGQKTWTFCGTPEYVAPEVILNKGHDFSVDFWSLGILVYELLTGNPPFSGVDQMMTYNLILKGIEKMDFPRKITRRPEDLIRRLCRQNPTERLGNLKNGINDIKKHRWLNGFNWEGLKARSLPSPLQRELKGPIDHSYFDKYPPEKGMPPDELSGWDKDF

[17] = target: T6, cGMP-dependent protein kinase 2 (Homo sapiens); conditions: at 1 µM
[18] = target: T7, cAMP-dependent protein kinase catalytic subunit PRKX (Homo sapiens) (UniProt P51817); conditions: at 0.1 µM
T7 sequence (whole entry): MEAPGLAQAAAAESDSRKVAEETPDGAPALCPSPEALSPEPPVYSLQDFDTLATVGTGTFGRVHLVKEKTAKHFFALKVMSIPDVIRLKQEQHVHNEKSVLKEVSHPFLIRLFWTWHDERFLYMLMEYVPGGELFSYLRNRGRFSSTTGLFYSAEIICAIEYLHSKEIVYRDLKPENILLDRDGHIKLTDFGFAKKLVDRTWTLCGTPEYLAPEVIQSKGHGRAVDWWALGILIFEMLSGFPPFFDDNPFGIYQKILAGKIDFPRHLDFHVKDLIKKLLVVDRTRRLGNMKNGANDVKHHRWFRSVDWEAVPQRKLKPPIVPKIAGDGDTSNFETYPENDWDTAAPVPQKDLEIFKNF

[19] = target: T7, cAMP-dependent protein kinase catalytic subunit PRKX (Homo sapiens); conditions: at 1 µM
[20] = target: Rho-associated protein kinase 1 (Homo sapiens) (UniProt Q13464); conditions: at 0.1 µM;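 note: values are mean percent inhibition of ROCK1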
Sequence of Rho-associated protein kinase 1 (Homo sapiens) (Q13464 2-1354 limits assumed): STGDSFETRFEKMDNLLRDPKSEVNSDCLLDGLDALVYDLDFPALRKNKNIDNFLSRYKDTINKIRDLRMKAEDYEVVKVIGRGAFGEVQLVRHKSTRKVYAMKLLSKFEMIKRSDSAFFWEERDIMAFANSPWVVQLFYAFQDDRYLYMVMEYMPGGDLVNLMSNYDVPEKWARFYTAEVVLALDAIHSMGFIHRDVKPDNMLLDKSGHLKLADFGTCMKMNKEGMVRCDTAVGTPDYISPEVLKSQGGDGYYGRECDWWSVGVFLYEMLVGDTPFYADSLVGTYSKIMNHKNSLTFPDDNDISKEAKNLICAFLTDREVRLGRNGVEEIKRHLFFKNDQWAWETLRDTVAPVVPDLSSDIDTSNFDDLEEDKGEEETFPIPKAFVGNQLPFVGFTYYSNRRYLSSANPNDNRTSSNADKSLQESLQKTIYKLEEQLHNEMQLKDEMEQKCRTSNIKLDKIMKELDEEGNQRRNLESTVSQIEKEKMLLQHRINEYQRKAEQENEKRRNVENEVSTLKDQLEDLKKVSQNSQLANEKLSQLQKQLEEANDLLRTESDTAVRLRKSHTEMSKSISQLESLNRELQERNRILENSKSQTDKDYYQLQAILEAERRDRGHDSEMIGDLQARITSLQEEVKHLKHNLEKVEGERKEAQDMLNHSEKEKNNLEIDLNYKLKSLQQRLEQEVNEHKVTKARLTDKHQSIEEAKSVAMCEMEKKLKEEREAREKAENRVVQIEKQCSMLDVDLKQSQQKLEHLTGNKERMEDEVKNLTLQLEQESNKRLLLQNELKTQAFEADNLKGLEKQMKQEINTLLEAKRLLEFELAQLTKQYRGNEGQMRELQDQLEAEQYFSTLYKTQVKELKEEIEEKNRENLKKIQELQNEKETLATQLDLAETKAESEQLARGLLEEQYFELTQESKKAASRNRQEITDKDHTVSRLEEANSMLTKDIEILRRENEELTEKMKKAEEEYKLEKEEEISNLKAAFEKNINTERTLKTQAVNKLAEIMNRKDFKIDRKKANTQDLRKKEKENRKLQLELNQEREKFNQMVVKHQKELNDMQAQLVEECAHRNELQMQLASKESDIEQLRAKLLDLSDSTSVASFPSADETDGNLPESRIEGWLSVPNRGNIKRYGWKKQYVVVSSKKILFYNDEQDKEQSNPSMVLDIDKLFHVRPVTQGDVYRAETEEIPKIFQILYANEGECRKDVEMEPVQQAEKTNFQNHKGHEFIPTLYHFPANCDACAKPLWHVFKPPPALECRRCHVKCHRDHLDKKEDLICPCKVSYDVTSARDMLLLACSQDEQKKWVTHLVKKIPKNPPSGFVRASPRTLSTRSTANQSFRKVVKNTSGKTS

Sequence of Protein kinase C beta type (Homo sapiens) (P05771 2-671 limits assumed): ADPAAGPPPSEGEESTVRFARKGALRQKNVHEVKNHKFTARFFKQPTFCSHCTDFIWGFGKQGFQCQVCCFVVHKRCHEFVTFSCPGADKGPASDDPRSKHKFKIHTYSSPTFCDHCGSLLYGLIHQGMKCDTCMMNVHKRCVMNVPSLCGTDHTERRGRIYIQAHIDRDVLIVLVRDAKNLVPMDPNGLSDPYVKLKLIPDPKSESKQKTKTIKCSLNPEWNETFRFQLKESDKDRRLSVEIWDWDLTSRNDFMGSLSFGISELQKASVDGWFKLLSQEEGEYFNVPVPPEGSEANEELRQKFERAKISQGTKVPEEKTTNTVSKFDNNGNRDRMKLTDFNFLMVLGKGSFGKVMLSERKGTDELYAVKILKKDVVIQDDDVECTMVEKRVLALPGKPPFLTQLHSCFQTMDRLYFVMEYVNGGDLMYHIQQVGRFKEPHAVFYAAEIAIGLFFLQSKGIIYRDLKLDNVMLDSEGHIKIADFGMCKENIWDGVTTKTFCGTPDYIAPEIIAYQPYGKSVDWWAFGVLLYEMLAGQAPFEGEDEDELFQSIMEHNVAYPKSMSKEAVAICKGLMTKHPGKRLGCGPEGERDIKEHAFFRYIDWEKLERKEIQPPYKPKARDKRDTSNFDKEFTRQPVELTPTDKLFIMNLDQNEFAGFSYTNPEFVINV
Sequence of Protein kinase C theta type (Homo sapiens) (Q04759 whole entry, looked up): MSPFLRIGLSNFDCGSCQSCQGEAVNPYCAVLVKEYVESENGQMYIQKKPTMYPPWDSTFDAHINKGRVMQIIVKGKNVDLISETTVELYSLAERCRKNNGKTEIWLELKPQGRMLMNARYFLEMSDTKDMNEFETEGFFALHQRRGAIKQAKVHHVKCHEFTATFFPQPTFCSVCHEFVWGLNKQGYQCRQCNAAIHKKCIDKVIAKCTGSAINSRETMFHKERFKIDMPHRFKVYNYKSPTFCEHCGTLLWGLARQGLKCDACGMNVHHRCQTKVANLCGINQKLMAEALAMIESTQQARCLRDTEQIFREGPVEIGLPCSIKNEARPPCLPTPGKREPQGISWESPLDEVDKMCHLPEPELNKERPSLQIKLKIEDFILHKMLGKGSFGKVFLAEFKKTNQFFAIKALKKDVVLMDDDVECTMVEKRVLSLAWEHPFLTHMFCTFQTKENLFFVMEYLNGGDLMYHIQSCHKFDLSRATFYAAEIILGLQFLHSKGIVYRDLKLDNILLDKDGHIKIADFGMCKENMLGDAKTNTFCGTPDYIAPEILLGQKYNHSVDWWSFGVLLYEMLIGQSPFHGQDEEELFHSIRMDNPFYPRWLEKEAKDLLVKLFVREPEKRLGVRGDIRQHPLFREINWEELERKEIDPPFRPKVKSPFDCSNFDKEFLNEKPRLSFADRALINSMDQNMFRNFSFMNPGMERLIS

Row | Compound | inhibition [1] [%] | inhibition [2] [%] | inhibition [3] [%] | inhibition [4] [%] | inhibition [5] [%] | inhibition [6] [%] | inhibition [7] [%] | inhibition [8] [%] | inhibition [9] [%] | inhibition [10] [%] | inhibition [11] [%] | inhibition [12] [%] | inhibition [13] [%] | inhibition [14] [%] | inhibition [15] [%] | inhibition [16] [%] | inhibition [17] [%] | inhibition [18] [%] | inhibition [19] [%] | inhibition [20] [%]
1 | COC(=O)Nc1nc2ccc(Sc3ccc(NC(=O)Nc4cc(C(F)(F)F)ccc4F)cc3)cc2[nH]1 | 4.57 | -0.54 | 0.22 | 0.15 | 0.22 | 0.31 | 0.4 | 0.94 | 0.37 | -0.22 | 0.52 | 1.06 | 0.51 | 0.91 | 1.52 | -0.08 | 0.57 | 0.23 | -1.11 | -0.63
2 | NS(=O)(=O)c1ccc(N/N=C2\C(=O)Nc3ccc(C(=O)NCCCn4ccnc4)cc32)cc1 | 7.85 | 2 | 1.81 | 2.3 | 6.44 | 2.11 | 4.2 | 5.9 | 22.9 | 7.13 | 22.3 | 5.36 | 17.6 | 4.15 | 18.9 | 4.37 | 28.2 | 3.32 | 7.39 | 2.63
3 | CCc1nccc2c1nc(-c1nonc1N)n2CC | -2.73 | -0.45 | 1.45 | -0.41 | 0.94 | 0.5 | 1.81 | 1.12 | 2.3 | 1.51 | 3.17 | 1.43 | 2.71 | 0.88 | 7.44 | 2.5 | 21.1 | -0.13 | -0.42 | 1.09
